# The list is not random: actives were taken first. Their share in the collection is about 11%.
# Pf growth 48h – Primary qHTS for delayed death inhibitors of the malarial parasite plastid, 48 hour incubation | P. falciparum luciferase growth in erythrocytes, 48 h | Potency, µM (doses to about 28.7 µM), for inactives: at the highest dose activity change, negative = inhibition, usual class: inhibitors | 310,000 compounds, 5.9% hits | AID 504832, 2011; also: % is scaled to controls: 0 for no effect and ±100 for the full control effect
#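 Cell-based growth assay: transgenic P. falciparum expressing firefly luciferase, cultured in red cells within RPMI 1640 containing 0.5% w/v Albumax, 24 mM bicarbonate and gentamycin. A drop in luciferase activity indicates inhibition.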
# Pf growth 96h – Primary qHTS for delayed death inhibitors of the malarial parasite plastid, 96 hour incubation; 320,000 compounds, 6.9% hits; P. falciparum luciferase reporter growth, 96 h; AID 504834, 2011; Potency, µM (doses to about 28.7 µM), without a hit: at the top dose activity change, negative = inhibition, hits mostly inhibitors; also: % is scaled to controls: 0 for no effect and ±100 for the full control effect
#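 Cell-based qHTS: luciferase-tagged P. falciparum in erythrocytes (2% hematocrit, 0.05% parasitemia final) incubated with compounds for 96 hours, 37 C, 5% CO2; luciferase detection reagent then added and luminescence measured.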
# HCV inhibitor – qHTS Assay for Inhibitors of Hepatitis C Virus (HCV) | Huh7.5.1 HCVcc-Cre infection, luciferase reporter, 44 h | 340,000 compounds, 3.4% hits | Potency, µM (titrated, usually from 41.8 µM), without a hit: at the top dose activity change, negative = inhibition, most hits filed as inhibitors | AID 651820, 2012; also: % is scaled to controls: 0 for no effect and ±100 for the full control effect
#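 Infectious HCVcc-Cre (~0.5 moi) was added to cells just after compound, with cells seeded 4 h earlier at 1,000 per well. Luciferase activity after 44 h culture reported infection; substrate was incubated 15 min at room temperature before reading.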
# VACV Venus inh – qHTS for Stage-Specific Inhibitors of Vaccinia Orthopoxvirus: Venus Reporter Primary qHTS; 330,000 compounds, 0.46% hits; Potency, µM (highest dose often 36.5 µM), for the others: top-dose activity change, negative = inhibition, hits mostly inhibitors; Vaccinia virus Venus reporter expression, fluorescence; calls by dose curve; tested in A549 cells; also: % is scaled to controls: 0 for no effect and ±100 for the full control effect; nearly all actives have a fitted effect of over 30% in size
# VACV mCherry inh – qHTS for Stage-Specific Inhibitors of Vaccinia Orthopoxvirus: mCherry Reporter Primary qHTS; Vaccinia virus mCherry reporter infection, fluorescence; Potency, µM (series often up to 36.5 µM), for the others: top-dose activity change, negative = inhibition, usual class: inhibitors; 310,000 compounds, 0.63% hits; calls by dose curve; tested in A549 cells; also: % is scaled to controls: 0 for no effect and ±100 for the full control effect; nearly all actives have a fitted effect of over 35% in size
# NS1 inh – qHTS Assay for Inhibitors of Influenza NS1 Protein Function; Potency, µM (series often up to 46.1 µM), without a hit: at the top dose activity, positive = more growth; 270,000 compounds, 0.4% hits; AID 2326, 2010; calls by dose curve; also: actives are rising curves; nearly all actives have a fitted effect of over 50% in size
#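 Read-out: OD600 growth recovery of NS1-expressing budding yeast. Cells grown overnight at 30C in -URA glucose medium, washed, resuspended and diluted 1:100 in 2% galactose assay medium, pH 6.0. Same strain lacking NS1 served as positive control.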
# Starred values were filed as active, the others as inactive; i = inactive; ? = inconclusive; . = no result given; [ ] = dose if it differs, or a comment. Unless noted, calls follow the shape of the dose curve; as a rule, active = well fitted inhibition curve with a large enough effect; inconclusive = small, poorly fitted or top-dose-only effect, or another doubt; inactive = no such curve, though single readings can be large or run the other way. Potency is read from the fitted curve at half-maximal effect.
SMILES,Pf growth 48h,Pf growth 96h,HCV inhibitor,VACV Venus inh,VACV mCherry inh,NS1 inh
CCCn1c(N)c(C(=O)CSc2nnc(Cc3cccs3)n2C2CC2)c(=O)n(C)c1=O,4.7µM*,4.1µM*,?,.,.,.
Cc1ccc(Oc2cc(NN3CCCCC3)c([N+](=O)[O-])cc2[N+](=O)[O-])c(Cl)c1,?,13µM*,5%,-17%,-3%,22%
COc1ccc(CNC(=O)CCCSc2ccccc2)cc1,33%,22%,0%,-3%,5%,-17%
Cn1cnnc1Sc1cc(N2CCN(S(=O)(=O)c3ccc(Cl)c(Cl)c3)CC2)ccc1[N+](=O)[O-],12µM*,-2%,?,?,.,25%
COc1ccc(N2C(=O)c3ccccc3NC2c2ccc(OC)c(Cn3nnc4ccccc43)c2)cc1 (configuration not stated),12µM*,9.3µM*,-7%,-8%,-1%,8%
O=C(Cc1ccccc1)N/N=C/c1cc(Br)cc(Cl)c1O,-11%[5.75 µM],?,?,?,13µM*,.
CC(NC(=O)Nc1ccc([N+](=O)[O-])cc1)C(c1cccs1)N1CCCC1 (configuration not stated),?,9.3µM*,2%,-13%,-9%,-9%
COc1ccc(S(=O)(=O)N(CC(=O)NC2CC3CCC2C3)c2ccccc2OC)cc1 (configuration not stated),?,18%,?,-26%,-15%,-4%
CCCCC[C@@H]1CCCCC[C@H](O)C[C@H](O)[C@@H](O)/C=C/C(=O)O1,.,.,.,-13%,-14%,.
COc1ccc(-c2cccc(CCC(=O)N3CCN(c4cc(C)ccc4C)CC3)c2)cc1,.,.,?,-4%,-5%,.
O=C(N/N=C/c1ccc2c(c1)OCO2)c1ccc(NC(=O)c2ccc(F)cc2)cc1,2.3µM*,-14%,-21%,-9%,?,10%
CCN1CCN(CCNC(=O)c2ccc(/C=C3\Sc4ccccc4N(Cc4ccccc4F)C3=O)cc2)CC1,?,?,11µM*,.,.,.
COCCn1c(C)cc(/C=N/NC(=O)c2cc3ccccc3cc2O)c1C,3.7µM*,9.3µM*,?,-5%,i,.
O=C(Cc1cccs1)N/N=C\c1ccc([N+](=O)[O-])s1,?,74%,?,?,?,.
COc1ccc(N2CCCn3c2nc2c3c(=O)n(CCc3ccccc3)c(=O)n2C)cc1,-2%,?,14%,2%,-7%,1%
CCN(CC(=O)NCc1ccc(F)cc1)CC(=O)NC1CCCC1,27%,25%,0.89µM*,-16%,5%,13%
CCCCOC(=O)C1=C(C)Nc2ncnn2C1c1cc(OC)ccc1OC (configuration not stated),8%,41%,6%,.,.,1%
O=C(Cc1ccsc1)N1CCN(S(=O)(=O)c2cccc(F)c2)CC1,?,5%,7%,-8%,i,.
COc1ccc(CCNc2oc(COc3ccc(Br)cc3)nc2C#N)cc1OC,.,?,?,-3%,-7%,-52%
COc1cccc(NC(=O)CN(C)C(=O)c2ccc(-c3cccc(C(F)(F)F)c3)o2)c1,0.33µM*,0.26µM*,?,-11%,-22%,.
CC(C)(C)N(NC(=O)Nc1ccc(Cl)c(Cl)c1)C(=O)c1ccccc1,12µM*,?,?,13µM*,-25%[1.46 µM],12%
CCC(CC)C(=O)Nc1nnc(S(=O)(=O)N2CCCc3ccccc32)s1,-10%,15µM*,-2%,-8%,i,8%
O=C(Nc1ccc(Cc2ccncc2)cc1)c1cccc([N+](=O)[O-])c1,33%,-9%,?,-15%,-7%,-5%
c1ccc(CNc2nc(-c3ccccn3)nc3ccccc23)cc1,1.5µM*,0.66µM*,3.2µM*,-22%,?,-14%
COc1cc(/C=C/C(=O)Nc2ccc3nc4n(c(=O)c3c2)CCCC4)cc(OC)c1OC,?,-18%,?,.,.,.
SMILES,Pf growth 48h,Pf growth 96h,HCV inhibitor,VACV Venus inh,VACV mCherry inh,NS1 inh
COC(=O)c1cc(-c2ccc3c(c2)OCO3)nc2ccccc12,3%,0.41µM*,?,-4%,i,-3%
CCCC(=O)NC(c1cccs1)c1cc([N+](=O)[O-])c2cccnc2c1O (configuration not stated),?,147%,?,-26%,?,8%
COc1cc(NC(=O)c2nccn2C)cc(C(=O)Nc2cccc(C(F)(F)F)c2)c1,-16%,56%,2.5µM*,?,?,5%
O=C(NNc1nc(Nc2ccccc2)nc(N2CCOCC2)n1)Nc1ccc(Cl)cc1,10µM*,178%,-21%,?,-17%,.
C[C@H](NC(=O)c1ccccc1Cl)C(=O)OCC(=O)N1CC2(C)CC1CC(C)(C)C2 (some centres not stated),16%,9%,9%,.,.,-6%
CCc1cc(/C(Cc2ccccn2)=N\O)c(O)cc1O,.,61%,22µM*,.,.,5%
O=C(c1cc(C2CC2)nc2ccccc12)N1N=C(C(F)F)CC1(O)C(F)F (configuration not stated),-6%,?,?,.,.,-8%
Cc1ccccc1NC(=S)N(CCN(C)C)C(C)c1ccco1 (configuration not stated),5%,?,9%,-10%,-14%,6%
O=C1c2ccc3c4c(ccc(c24)C(=O)N1c1ccc(O)cc1)C(=O)N(c1ccc(O)cc1)C3=O,-15%,4.7µM*,?,4%,9%,2%
CC(=O)N(CCCCl)C(C#N)c1ccccc1 (configuration not stated),0%,36%,17%,-5%,i,2%
N#Cc1c(SCC(=O)Nc2ccc(C(F)(F)F)cc2)sc2c(O)cc(=O)[nH]c12,?,4%,5%,-6%,-2%,?
Cc1[nH]nc(N)c1-c1ccccc1,38%,-18%,-4%,-14%,i,6%
Cc1ccc(C)c(N2CCN(C(=O)C3CCCN(S(=O)(=O)c4c(C)noc4C)C3)CC2)c1 (configuration not stated),12µM*,-24%,11µM*,-20%,12%,-40%
CC(C)C[C@@H](CN1CCCC1CN1C(=S)NC[C@@H]1Cc1ccc(O)cc1)N1C[C@H](Cc2ccc(O)cc2)N(CC2CCCCC2)C1=S (some centres not stated),.,.,?,10µM*,?,.
COc1ccc(-n2cc(CNCC3CCOCC3)c(-c3cccc(F)c3)n2)cc1,?,18%,4%,.,.,3%
O=C(Nc1ccc(N2CCN(C(=O)c3cccs3)CC2)cc1)c1cccnc1,?,2.9µM*,-2%,-10%,i,-2%
COc1ccccc1CNC(=O)COC(=O)c1c(C)nn(-c2ccccc2)c1Cl,-13%,?,11µM*,.,.,-28%
O=C(NNC(=O)c1ccncc1)c1ccncc1,.,18%,3%,.,.,1%
COc1ccc(S(=O)(=O)NCc2ccc3c(c2)OCO3)cc1OC,-3%,1.2µM*,-1%,.,.,0%
CCOc1cc(/C=C/c2cccc[n+]2C)ccc1O,9.3µM*,8.3µM*,1%,.,.,-40%

# Source: PubChem BioAssay (National Center for Advancing Translational Sciences (NCATS))
